An excerpt weighted towards active compounds, which were near 1.3% of everything screened.
Statin myotox sup – suppressors of simvastatin-induced myotoxicity in C2C12 myotubes; ATP luminescence, 48 h; scaled: DMSO 0, geranylgeraniol control 100; rescue of ATP level, % at 7.49 µM; 330,000 compounds, 0.78% hits; AID 602340;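 active means mean ATP rescue above about 67%, or every replicate alone reaching that limit, limit read from the data, passing the limit was not always enough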;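 further: myotubes were challenged with 10 µM simvastatin during compound exposure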
HIF activator – HIF pathway transcriptional activation; U2OS HRE-luciferase reporter, luminescence; normalized: DMSO 0%, desferrioxamine 100%; activation, % at 7.5 µM (by protocol); 300,000 compounds, 0.32% hits;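 active means mean activation of at least 10% of the iron chelator positive control signal, with at least half of replicates also reaching 10%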
Rce1 inhib – yeast Ras-converting enzyme inhibition. yeast membranes, quenched prenylated peptide cleavage fluorescence. calls only. 290,000 compounds, 0.27% hits. AID 2563;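 active means fall in fluorescence gain of 50% or more versus controls, with final raw signal at or below 3038400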;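 further: plate controls were neutral control wells for no effect and wells lacking membranes for full effect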
Target sequence (Q03530 whole entry, looked up): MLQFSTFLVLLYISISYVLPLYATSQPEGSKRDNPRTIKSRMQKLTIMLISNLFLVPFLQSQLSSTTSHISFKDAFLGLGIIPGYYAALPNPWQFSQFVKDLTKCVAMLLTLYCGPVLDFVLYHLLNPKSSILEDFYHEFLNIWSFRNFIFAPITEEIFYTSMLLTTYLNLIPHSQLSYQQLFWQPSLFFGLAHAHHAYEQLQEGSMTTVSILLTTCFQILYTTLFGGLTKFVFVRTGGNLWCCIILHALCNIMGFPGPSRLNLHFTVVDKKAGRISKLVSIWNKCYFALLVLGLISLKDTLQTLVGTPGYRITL
PGC1a acetyl inh – PGC1a acetylation modulation, inhibitor mode. U2OS PGC1a acetylation, AlphaScreen anti-acetyl-lysine; with virally co-expressed GCN5 acetyltransferase. inhibition, % at 15.6 µM. 350,000 compounds, 0.17% hits;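 active means every replicate shows inhibition of at least 40%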;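 further: 0% = neutral control wells and 100% = positive control wells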
AI-2 QS mod – modulators of Vibrio harveyi AI-2 quorum sensing system; Vibrio harveyi JMH597 AI-2 luminescence/OD600 ratio, 9 h; hits give low values; strain lacks LuxN and CqsS sensors; 0 = neutral-control median; activity change, % at 7.5 µM; 300,000 compounds, 0.4% hits; in the data active means activity change below about -75%, passing the limit was not always enough;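 further: luminescence divided by OD600 gain over 9 h not by final OD600 alone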
Active calls of the source: *; ! = a repeat was not active.

CC(C)NC(=O)N1[C@@H](C#N)[C@H](c2ccc(C#CC3CCCC3)cc2)[C@@H]1CO was read as Statin myotox sup -26 and PGC1a acetyl inh 0.
`C[C@H]1CN([C@@H](C)CO)C(=O)c2cccc(NC(=O)Nc3ccc4c(c3)OCO4)c2O[C@@H]1CN(C)Cc1ccccc1` gave PGC1a acetyl inh 10.
`COc1ccc(OC)c(NC(=O)CCc2nnc3ccc(NCc4ccco4)nn23)c1` gave Statin myotox sup -3, HIF activator 17*, Rce1 inhib inactive, PGC1a acetyl inh 4 and AI-2 QS mod 22.
For O=C(Nc1ccc(Cl)cc1)Nc1ccccc1CC[N+](=O)[O-] the results were Statin myotox sup 104*, HIF activator 0, Rce1 inhib inactive, PGC1a acetyl inh -7 and AI-2 QS mod 8.
`O=C(Nc1ccc2c(c1)OCO2)N1C[C@@H]2N[C@H](C1)C2c1ccc(-c2ccccc2)cc1` (some centres not stated) gave PGC1a acetyl inh 11.
`CCCN1C[C@H](C)[C@@H](OC)CN(C)C(=O)c2cc(NC(=O)COC)ccc2OC[C@H]1C` gave Statin myotox sup 6 and PGC1a acetyl inh 4.
Screening Cc1noc(C)c1NC(=O)N[C@H]1CC[C@H](CCNC(=O)C2CC2)O[C@@H]1CO returned Statin myotox sup 0 and PGC1a acetyl inh 1.
Screening CCO[C@H]1OC(C(=O)Nc2ccccc2)=C[C@@H](c2csc3ccccc23)[C@@H]1CCCO returned Statin myotox sup 22, HIF activator -3, Rce1 inhib active, PGC1a acetyl inh inconclusive and AI-2 QS mod 15.
COc1cnc(-c2ccccn2)nc1Sc1ccc(Cl)cc1 was read as Statin myotox sup -3, HIF activator 0, Rce1 inhib inactive and AI-2 QS mod 17.
Cc1ccccc1NC(=S)Nc1ccc2cn[nH]c2c1 was read as HIF activator 5, Rce1 inhib inactive and AI-2 QS mod -8.
`Cc1cccc(NC(=S)N/N=C/c2ccc([N+](=O)[O-])s2)c1` gave HIF activator 1, Rce1 inhib inactive, PGC1a acetyl inh -26 and AI-2 QS mod -212*.
`Cn1c(SCC(=O)c2ccccc2)nnc1-c1ccco1` gave Statin myotox sup 7, HIF activator 13*, Rce1 inhib inactive, PGC1a acetyl inh -5 and AI-2 QS mod 28.
For CS(=O)(=O)c1ccc2nc(NC(=O)CCC(=O)c3cccs3)sc2c1 the results were Statin myotox sup -21, HIF activator 1, Rce1 inhib inactive, PGC1a acetyl inh 10 and AI-2 QS mod -96*.
Screening Cc1oc(C(C)(C)C)cc1C(=O)Nc1ccc2c(c1)OCO2 returned Statin myotox sup -17, HIF activator 1, Rce1 inhib inactive, PGC1a acetyl inh -17 and AI-2 QS mod 10.
For Clc1ccc(CSc2nnc(-c3ccncc3)o2)cc1 the results were Statin myotox sup 9, HIF activator 3, Rce1 inhib inactive, PGC1a acetyl inh 21 and AI-2 QS mod -70.
`O=C(NCc1ccccn1)Nc1ccccc1` gave Statin myotox sup 10, HIF activator 1, Rce1 inhib inactive and AI-2 QS mod -1.
For C[C@@H]1CN([C@H](C)CO)C(=O)Cc2cc(NC(=O)Cc3cn(C)c4ccccc34)ccc2O[C@@H]1CN(C)Cc1ccc(Cl)c(Cl)c1 the results were Statin myotox sup 69* and PGC1a acetyl inh -11.
For COc1ccc(CN(C)C[C@H]2Oc3c(NS(=O)(=O)c4c(C)noc4C)cccc3C(=O)N([C@H](C)CO)C[C@H]2C)cc1 the results were Statin myotox sup 9 and PGC1a acetyl inh 4.
`COc1cc(OC)cc(-c2nnc(SCC(=O)N3CCCc4ccccc43)o2)c1` gave Statin myotox sup 108*, HIF activator 0, Rce1 inhib inactive, PGC1a acetyl inh -7 and AI-2 QS mod 22.
For O=C(Nc1ccccc1N1CCOCC1)C1CCN(S(=O)(=O)c2ccc(F)cc2)CC1 the results were HIF activator 0, Rce1 inhib active, PGC1a acetyl inh -15 and AI-2 QS mod -3.
Screening CCc1ccc(C(O)(CC(C)C)C(CN2CCOCC2)c2ccccc2)cc1 (configuration not stated) returned Statin myotox sup 106*, HIF activator 2, Rce1 inhib inactive, PGC1a acetyl inh -29 and AI-2 QS mod -2.
Screening C[C@@H]1CN([C@H](C)CO)S(=O)(=O)c2ccc(-c3ccc(C(=O)N(C)C)cc3)cc2O[C@@H]1CN(C)C(=O)C1CC1 returned Statin myotox sup -9 and PGC1a acetyl inh 7.
`O=C(C[C@H]1CC[C@@H](NC(=O)Nc2ccc(C(F)(F)F)cc2)[C@H](CO)O1)NCc1ccccn1` gave Statin myotox sup 1 and PGC1a acetyl inh 2.
Screening C[C@H](CO)N1C[C@H](C)[C@@H](CN(C)S(=O)(=O)c2ccc(F)cc2)Oc2ccc(NC(=O)Nc3ccc4c(c3)OCO4)cc2CC1=O returned Statin myotox sup -130 and PGC1a acetyl inh -4.
For O=C(Nc1ccc(N2CCCC2)c(Cl)c1)c1cccnc1 the results were HIF activator 2, Rce1 inhib inactive, PGC1a acetyl inh 5 and AI-2 QS mod 12.
For CC1CC(=O)c2c(cc3c(-c4c(O)cc(O)c5c(O)c6c(cc45)OC(C)CC6=O)c(O)cc(O)c3c2O)O1 (configuration not stated) the results were Statin myotox sup -236, HIF activator 0, Rce1 inhib inactive, PGC1a acetyl inh 63* and AI-2 QS mod -82*.
Screening O=C(Nc1ccc(F)c(F)c1)C1CCCN(S(=O)(=O)c2cnc[nH]2)C1 (configuration not stated) returned Statin myotox sup 97*, HIF activator -1, Rce1 inhib inactive, PGC1a acetyl inh 1 and AI-2 QS mod 9.
Screening O=c1[nH]c(-c2ccccn2)nc2sc(-c3ccccc3)cc12 returned HIF activator 72*, Rce1 inhib inactive and AI-2 QS mod 29.
CO[C@@H]1CN(C)C(=O)c2ccc(NC(=O)C3CC3)cc2OC[C@H](C)N(CCC(F)(F)F)C[C@H]1C was read as Statin myotox sup -2.
CCCCCCSc1cc(-c2nc3cnccn3c2NCCCC)ccc1OC was read as Statin myotox sup 12 and PGC1a acetyl inh -7.
Cc1ccc(Nc2nc(CSc3nnc(-c4ccncc4)n3C)cs2)cc1 was read as HIF activator 258*, Rce1 inhib inactive, PGC1a acetyl inh -1 and AI-2 QS mod 36.
O=C(CSCc1ccc(Cl)cc1)N1CCOCC1 was read as Statin myotox sup 2, HIF activator 0, Rce1 inhib inactive, PGC1a acetyl inh -6 and AI-2 QS mod -28.
Cn1cc([N+](=O)[O-])c(C(=O)Nc2ccn(Cc3c(F)c(F)cc(F)c3F)n2)n1 was read as Statin myotox sup 144*, HIF activator 0, Rce1 inhib inactive, PGC1a acetyl inh 13 and AI-2 QS mod 25.
For CC(=O)CSc1nc(C(F)(F)F)cc(=O)n1-c1ccccc1 the results were Statin myotox sup 151*, HIF activator 0, Rce1 inhib inactive, PGC1a acetyl inh 0 and AI-2 QS mod 19.
For CCOc1ccc2[nH]c(=O)c(CN(Cc3cccs3)Cc3nnnn3C(C)(C)C)cc2c1 the results were Statin myotox sup -10, Rce1 inhib inactive, PGC1a acetyl inh -8 and AI-2 QS mod 11.

High-throughput results: PubChem BioAssay, Broad Institute
